We go through 19 compounds from PubChem BioAssay (Tox21).

Inconclusive results are not listed. Where a call stands in place of a potency, no number is given. Calls of active or inactive are those of the source. The call rests on the fitted dose curve; in most records, active means well fitted curve in the direction sought with a large enough effect in the repeat runs; inconclusive means weak or mixed curves; inactive means no such curve, though single readings can be large; an effect the other way counts as inactive or inconclusive. Residues, ends and D or L forms follow the SMILES beside them.

The first experiment in a line: qHTS assay to identify small molecule antagonists of the retinoic acid receptor (RAR) signaling pathway (AID 1159552; further: nearly all actives have a fitted effect of over 50% in size). The note with it: C3RL4 RARE luciferase reporter, retinol-stimulated, 6 h; series mostly up to 92.4 µM. An outline of the steps:
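Retinol signaling pathway inhibitors screened in C3RL4 RARE-luciferase reporter cells seeded overnight at 37 C, then compounds added with 1 uM (final) retinol as pathway substrate. After 6 hr at 37 C, luciferase luminescence read after 30 min at room temperature.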
Regarding `CCCCCCCCCCCCCCCC(=O)O`, the Potency entry was “inactive”.
The same measure, in the same setting: the entry for `C1N2CN3CN1CN(C2)C3` is “inactive”.
As to `O=c1cc[nH]c(=S)[nH]1`, the Potency entry is “inactive”.
Same read-out and setting: the entry for `CCCN(CCC)S(=O)(=O)c1ccc(C(=O)O)cc1` is “inactive”; for `CCCCC1C(=O)N(c2ccccc2)N(c2ccccc2)C1=O` it is “inactive”; for `O=S(=O)(O)NC1CCCCC1` it is “inactive”.
The same measure, in the same setting: the value for `CCCNC(=O)NS(=O)(=O)c1ccc(Cl)cc1` was “inactive”; that for `CCCCC(CC)COC(=O)/C=C/c1ccc(OC)cc1` (stereo not drawn) was “inactive”; that for `CC(C)[C@@H]1CC[C@@H](C)C[C@H]1O` was “inactive”.
Still for that read-out and setting: the entry for `O=C(O)c1cc(N=Nc2ccc(S(=O)(=O)Nc3ccccn3)cc2)ccc1O` is “inactive”.
For `Nc1ccc(S(=O)(=O)Nc2nccs2)cc1`, the Potency result was “inactive”.
Same read-out and setting: the entry for `O=C(c1ccccc1)C(O)c1ccccc1` (stereo not drawn) is “inactive”.
In the case of `COC(=O)[C@H](Cc1ccccc1)NC(=O)[C@@H](N)CC(=O)O` (H-Asp-Phe-OMe), the Potency result is “inactive”.
As for `O=NO`, the Potency result was “inactive”.
Same read-out and setting: the entry for `Nc1ccc(S(=O)(=O)c2ccc(N)cc2)cc1` is “inactive”; for `Cc1noc(NS(=O)(=O)c2ccc(N)cc2)c1C` it is “inactive”; for `CC(=O)NS(=O)(=O)c1ccc(N)cc1` it is “inactive”.
The same measure, in the same setting: the entry for `Cc1cn([C@H]2C[C@H](N=[N+]=[N-])[C@@H](CO)O2)c(=O)[nH]c1=O` is “inactive”; for `Cc1ccc(O)cc1` it is “inactive”.

A short description of a further experiment: qHTS assay to identify small molecule agonists of the retinoic acid receptor (RAR) signaling pathway (AID 1159553). To be noted: C3RL4 RARE luciferase reporter, agonist, 6 h; series mostly up to 73.3 µM. An outline of the steps: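 Compounds dissolved in DMSO were pinned onto C3RL4 cells seeded the previous day, and plates were held 6 hr at 37 C. RARE-driven luciferase output was then read by luminescence.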
As for `CCCCCCCCCCCCCCCC(=O)O`, the result was inactive.
Still for that read-out and setting: the value for `C1N2CN3CN1CN(C2)C3` was “inactive”; that for `O=c1cc[nH]c(=S)[nH]1` was “inactive”; that for `CCCN(CCC)S(=O)(=O)c1ccc(C(=O)O)cc1` was “inactive”.
In the case of `CCCCC1C(=O)N(c2ccccc2)N(c2ccccc2)C1=O`, the compound was called inactive.
On to `O=S(=O)(O)NC1CCCCC1`, for which the compound was classed as inactive.
The same measure, in the same setting: the entry for `CCCNC(=O)NS(=O)(=O)c1ccc(Cl)cc1` is “inactive”.
With `CCCCC(CC)COC(=O)/C=C/c1ccc(OC)cc1` (stereo not drawn), the result was inactive.
Same read-out and setting: the entry for `CC(C)[C@@H]1CC[C@@H](C)C[C@H]1O` is “inactive”.
In the case of `O=C(O)c1cc(N=Nc2ccc(S(=O)(=O)Nc3ccccn3)cc2)ccc1O`, the compound was classed as inactive.
The same measure, in the same setting: the entry for `Nc1ccc(S(=O)(=O)Nc2nccs2)cc1` is “inactive”; for `O=C(c1ccccc1)C(O)c1ccccc1` (stereo not drawn) it is “inactive”.
Same read-out and setting: the entry for `COC(=O)[C@H](Cc1ccccc1)NC(=O)[C@@H](N)CC(=O)O` (H-Asp-Phe-OMe) is “inactive”; for `O=NO` it is “inactive”.
The same measure, in the same setting: the entry for `Nc1ccc(S(=O)(=O)c2ccc(N)cc2)cc1` is “inactive”; for `Cc1noc(NS(=O)(=O)c2ccc(N)cc2)c1C` it is “inactive”.
Consider `CC(=O)NS(=O)(=O)c1ccc(N)cc1`, for which the result was inactive.
Still for that read-out and setting: the value for `Cc1cn([C@H]2C[C@H](N=[N+]=[N-])[C@@H](CO)O2)c(=O)[nH]c1=O` was “inactive”; that for `Cc1ccc(O)cc1` was “inactive”.
